# PubChem BioAssay (Tox21)
# Several values for one entry are separate records, joined by “and”; a condition that tells them apart may be missing. Equal values may be shown once. Records with an inconclusive call do not appear. Where a call stands in place of a potency, no number is given. Activity calls are given as the source filed them. Unless noted, the call rests on the fitted dose curve.
# Assay: qHTS assay for small molecule disruptors of the mitochondrial membrane potential - cell viability (AID 720634); further: nearly all actives have a fitted effect of over 20% in size
# Settings: HepG2 viability, ATP luminescence (CellTiter-Glo), 1 h; series mostly up to 83.2 µM
# Method in brief: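 Luminescence from CellTiter-Glo (ATP content) gave viability in HepG2 cells, read in the same wells as the MMP dye assay after 1 hr compound exposure at 37 C.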
# Potency means the concentration at half of the fitted maximal effect.
row,Structure (SMILES),Potency
1,CCc1ccccc1N,inactive
2,C=CCN1C[C@H](C)N([C@H](c2ccc(C(=O)N(CC)CC)cc2)c2cccc(OC)c2)C[C@H]1C,inactive
3,COc1ccc(C(=O)c2c(C)n(CCN3CCOCC3)c3ccccc23)cc1,inactive
4,O=CC=O,inactive
5,C=C(C)C(=O)OCCCCOC(=O)C(=C)C,inactive
6,CCCCCBr,inactive
7,COP(=O)(OC)OC(Br)C(Cl)(Cl)Br (centres undefined),inactive
8,Cc1ncc(C[n+]2csc(CCO)c2C)c(N)n1,inactive
9,Nc1ccc2c(c1)Cc1ccccc1-2,inactive
10,CCC(C)(C)O,inactive
11,CCC1(CCC(C)C)C(=O)NC(=O)NC1=O,inactive
12,NP(N)(=O)NC(=O)c1ccc(F)cc1,inactive
13,CN(C)c1ccc(N=O)cc1,17.3 µM (active) and 48.6 µM (active)
14,C[Si](Cn1cncn1)(c1ccc(F)cc1)c1ccc(F)cc1,31.6 µM (active)
15,O=C1NC(=O)C(=O)C(=O)N1,inactive
16,CC(=O)NNc1ccccc1,inactive
17,CCOP(=S)(OCC)Oc1ccc(S(C)=O)cc1 (centres undefined),inactive
18,O=C(NC(=O)c1cc(F)c(F)cc1Cl)Nc1cc(F)ccc1N1CCC(C(=O)O)CC1,inactive
19,C[C@]12C=CC3=C4CCC(=O)C=C4CC[C@H]3[C@@H]1CC[C@@H]2O,inactive
20,Nc1c(Br)cc(Br)c2c1C(=O)c1ccccc1C2=O,inactive
21,O=C(O)CCCOc1ccc(Cl)cc1Cl,inactive
22,CC(C)c1ccc(NC(=O)N(C)C)cc1,inactive
23,CC(=O)OC(c1ccccc1)C(Cl)(Cl)Cl (centres undefined),inactive
24,NCCc1cc(O)c(O)cc1O,inactive

# Assay: qHTS assay for small molecule disruptors of the mitochondrial membrane potential (AID 720635; active means well fitted inhibition curve with a large enough effect in the signal ratio in the repeat runs; the % refers to the signal ratio)
# Settings: HepG2 mitochondrial membrane potential, Mito-MPS dye ratio; series mostly up to 83.2 µM
# Method in brief: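 HepG2 cells exposed to compound 1 hr at 37C, then Mito-MPS dye 30 min. Ratio read of aggregate (540/590 nm) versus monomer (490/535 nm) fluorescence.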
row,Structure (SMILES),Potency
1,C[CH2][Hg][S]c1ccccc1C(=O)O,11.9 µM (active) and 15.4 µM (active)
2,C=CCN1C[C@H](C)N([C@H](c2ccc(C(=O)N(CC)CC)cc2)c2cccc(OC)c2)C[C@H]1C,inactive
3,O=CC=O,inactive
4,CC(C)[C@@H](C(=O)O[C@@H](C#N)c1cccc(Oc2ccccc2)c1)c1ccc(Cl)cc1,12.4 µM (active) and 30.6 µM (active)
5,Nc1ccccc1C(=O)OCCc1ccccc1,48.8 µM (active) and 43.3 µM (active)
6,CC(C)(C)N(NC(=O)c1ccc(Cl)cc1)C(=O)c1ccccc1,60.8 µM (active)
7,CN1CC[C@]23c4c5ccc(O)c4O[C@H]2[C@@H](O)C=C[C@H]3[C@H]1C5,inactive
8,C[Si](Cn1cncn1)(c1ccc(F)cc1)c1ccc(F)cc1,56.3 µM (active) and 27.3 µM (active)
9,O=C1NC(=O)C(=O)C(=O)N1,inactive
10,Clc1ccccc1,inactive
11,CCOP(=S)(OCC)Oc1ccc(S(C)=O)cc1 (centres undefined),inactive
12,Nc1c(Br)cc(Br)c2c1C(=O)c1ccccc1C2=O,2.29 µM (active)
13,CC(=O)OC(c1ccccc1)C(Cl)(Cl)Cl (centres undefined),54.5 µM (active)
14,c1ccc2sc(SNC3CCCCC3)nc2c1,67.8 µM (active) and 54.5 µM (active)
15,NCCc1cc(O)c(O)cc1O,inactive
